Measurements taken from PubChem BioAssay AID1021 (Emory University Molecular Libraries Screening Center, 2008).
Hit rate of the full screen: of about 220,000 compounds, about 2,100 (0.95%) were called active. The sample as a whole holds a higher share of actives than the screen did. Unmarked numbers belong to inactive results.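 How the source made its calls: active means compounds that cut the binding signal by more than half at the single screening dose; inactive means the rest.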

Each compound was assayed against Induced myeloid leukemia cell differentiation protein Mcl-1 (Homo sapiens) (UniProt Q07820) (assay: disruptors of Mcl-1 and Bid BH3 peptide – biochemical, TR-FRET, 1536-well, primary screen (AID 1021;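 further: His-tagged Mcl-1 with europium anti-His antibody binding Bid BH3 peptide; 0% = Mcl-1 plus peptide wells and 100% = peptide-only wells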)). Settings: TR-FRET Mcl-1/Bid-Dy647 peptide binding, at 21.7 µM, active compounds read high.
Induced myeloid leukemia cell differentiation protein Mcl-1 (Homo sapiens), sequence (Q07820 whole entry, looked up): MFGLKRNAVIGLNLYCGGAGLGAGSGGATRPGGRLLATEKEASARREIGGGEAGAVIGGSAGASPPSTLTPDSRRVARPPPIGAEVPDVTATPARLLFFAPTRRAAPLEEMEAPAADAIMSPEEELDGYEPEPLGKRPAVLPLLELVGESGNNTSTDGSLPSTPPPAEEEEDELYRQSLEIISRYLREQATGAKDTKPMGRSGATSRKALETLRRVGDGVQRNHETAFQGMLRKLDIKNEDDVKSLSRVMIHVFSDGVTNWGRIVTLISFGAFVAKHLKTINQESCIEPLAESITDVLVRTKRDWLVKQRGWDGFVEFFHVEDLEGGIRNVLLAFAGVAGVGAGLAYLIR

| SMILES | inhibition |
| --- | --- |
| Cn1nccc1NC(=O)Nc1ccc(OC(F)(F)F)cc1 | -8.69% |
| CCOC(=O)c1c(NC(=O)c2cccs2)sc(C)c1C | -14.7% |
| COc1cc(S(=O)(=O)N(Cc2cccs2)C2CC2)ccc1-n1cnnn1 | 1.4% |
| CCOC(=O)c1cnc(COc2ccccc2Cl)[nH]c1=O | 7.19% |
| O=C(N/N=C/c1ccc(Br)o1)c1cncc(Br)c1 | -13.1% |
| CCOC(=O)CNC(=O)CSc1nnc(-c2cccc(OC)c2)n1CC | -3.85% |
| CCCCN1Cc2c(nc3cc(-c4ccccc4)[nH]n3c2=O)C1=O | -37.8% |
| COc1ccc(N2C(=O)C3CCCN3C2c2cccc(OC)c2)cc1 (stereo unspecified) | -26.8% |
| O=C(Nc1ccc2oc(-c3ccccc3F)nc2c1)c1ccco1 | -18.3% |
| O=C(C(NS(=O)(=O)c1cccc2nsnc12)c1ccccc1)N1CCN(c2ccccc2)CC1 (stereo unspecified) | -29.6% |
| Cc1c(C=O)c2ccccc2n1CC(=O)O | -7.49% |
| COc1ccc(C(=O)Nc2cccnc2)cc1C(=O)Nc1cccnc1 | 14.7% |
| O=C(CN1CCN(Cc2ccccc2)CC1)NC(c1ccccc1)c1ccccc1 | 26.9% |
| CC(=O)Nc1cccc(/C(C)=N/NC(=O)c2ccccc2Cl)c1 | -9.47% |
| COc1ccccc1C(=O)NNC(=O)c1ccc(NC(=O)c2ccccc2)cc1 | -23.3% |
| CCOc1cc(C(=S)N2CCOCC2)ccc1O | 74.5% (active) |
| CC1=CC=CN2C1=NC(=O)CC2(C)C(=O)N(CC(=O)NC1CCCC1)c1ccccc1C (stereo unspecified) | 50.7% (active) |
| O=C(Nc1nnc(SCc2ccccc2)s1)c1ccco1 | -46.6% |
| COc1ccccc1C1CCN(c2ccc([N+](=O)[O-])cn2)CC1 | -13.5% |
| COc1ccc(-c2csc3ncnc(Oc4ccc5c(C)cc(=O)oc5c4)c23)cc1 | 63.3% (active) |
| CCOC(=O)Nc1ccc2c(c1)N(C(=O)CCN1CCN(CCO)CC1)c1ccccc1CC2 | 51.3% (active) |
| COc1cc(/C=N/Nc2nc3ccccc3s2)ccc1O | -5.09% |
| CCOC(=O)C(NC(=O)CC(C)C)(Nc1sc2c(c1C(N)=O)CCCC2)C(F)(F)F (stereo unspecified) | -1.21% |
| O=c1[nH]nc(SCCS(=O)(=O)c2ccc(F)cc2)n1-c1ccccc1C(F)(F)F | -37.5% |

| SMILES | inhibition |
| --- | --- |
| Cc1ccc(N=Nc2c(C)[nH]n(-c3ccccc3)c2=O)cc1 | -11.4% |
| O=c1[nH]c2ccccc2n2c(-c3ccccc3)nnc12 | 64.9% (active) |
| COC(OC)c1ccnc(SCc2ccccc2Cl)n1 | -7.91% |
| [O-][N+]12CCCCC1CCCC2CO (stereo unspecified) | -0.58% |
| Cc1ccc(C(CC(=O)O)Nc2nc(N3CCCCC3)nc(N3CCCCC3)n2)cc1 (stereo unspecified) | 50.7% (active) |
| CN(C)/C=C(/C(=O)c1ccccc1Cl)S(C)(=O)=O | -0.7% |
| O=C(COC(=O)Cn1cnc2ccccc2c1=O)NCc1ccccc1Cl | 8.62% |
| Cc1cc(NS(=O)(=O)c2ccc(NC(=O)c3cccc(OC(F)F)c3)cc2)nc(C)n1 | -2.38% |
| COc1cccc(/C=N/NC(=O)c2[nH]nc3c2CCc2ccccc2-3)c1O | 53.3% (active) |
| O=S(=O)(c1cccc(-c2nnc3n2CCCCC3)c1)N1CCOCC1 | -26.9% |
| CCC(C)(C)NC(=O)C1c2ccccc2Oc2ccccc21 | -5.83% |
| CCNC(=S)N1CCN(c2ncccn2)CC1 | -29.3% |
| CN=c1scc(-c2cc(OC)ccc2OC)n1/N=C/c1c(C)[nH]c2ccccc12 | 39.1% |
| CNC1(c2nnnn2-c2c(C)cccc2C)CCOC(C)(C)C1 (stereo unspecified) | -15.5% |
| O=[N+]([O-])C(=c1ccc2c(c1)N1C3=C(CCCC3)CC3CCCCC31N=2)[N+](=O)[O-] (stereo unspecified) | 78.9% (active) |
| COc1ccc(CNC2CCCCC2)cc1 | 64.1% (active) |
| COc1ccc(C(=O)OCC(=O)NCC2CCCO2)cc1[N+](=O)[O-] (stereo unspecified) | -15.9% |
| Cc1ccc(C2C3=C(Nc4[nH]n(-c5ccccc5)c(=O)c42)c2ccccc2C3=O)cc1 (stereo unspecified) | 84.6% (active) |
| COc1ccc2nc(Nc3nc4ccc(NC(C)=O)cc4s3)sc2c1 | 72.8% (active) |
| CC(NC(=O)COC(=O)c1ccc2c(c1)OCO2)c1ccccc1 (stereo unspecified) | -4.79% |
| CN(C)c1ccc(/C=C/C(=O)c2ccc(O)cc2)cc1[N+](=O)[O-] | -2.27% |
| CC(OC(=O)c1ccc(NS(=O)(=O)c2ccc3[nH]c(=O)[nH]c3c2)cc1)C(=O)Nc1cccc(Cl)c1Cl (stereo unspecified) | -92.2% |
| Cc1cccc(OCc2ccc(C(=O)Nc3ccc(F)cc3)cc2)c1 | 11% |
| COc1cc(/C=N/NC(=O)CCc2n[nH]c(=O)[nH]c2=O)ccc1O | -25.6% |

| SMILES | inhibition |
| --- | --- |
| COc1cccc(C(=O)Nc2cccnc2)c1OC | -18.8% |
| O=C(O)CCn1cc(/C=C/C(=O)c2ccc(Cl)cc2)c(-c2cccc(Br)c2)n1 | 69.2% (active) |
| Cc1cccc(C2C3=C(CCCC3=O)N=C3c4ccccc4C(=O)C32)c1 (stereo unspecified) | -45% |
| Cc1cccc(NC(=S)NC23CN4CN(CN(C4)C2)C3)c1 | -75.3% |
| CCOC(=O)c1c(NC(=S)Nc2ccccc2C)sc2c1CCC2 | -25.3% |
| Cc1cccc(N2Cc3ccccc3C2=NC(=O)c2ccc(Cl)nc2)c1 | -35.5% |
| Cc1cc(C)nc(Nc2ncn[nH]2)n1 | -30% |
| COc1cccc(-c2nnc(SCCOc3ccc4c(C)cc(=O)oc4c3)o2)c1 | -1.18% |
| COc1ccc(N2C(=O)C3CCCN3C2c2cc(OC)c(OC)cc2OC)cc1 (stereo unspecified) | -12.4% |
| C=CCOc1ccc(/C=N/NC(=O)C(C)Sc2ccccn2)cc1OCC (stereo unspecified) | -8.6% |
| O=C(NC1CCCCC1)N1CCc2[nH]c3ccccc3c2C1 | -16.1% |
| CCCCc1nnc(NC(=O)CSc2nc(N)cc(=O)[nH]2)s1 | -5.95% |
| C=CCSC(CC)(CC)C(N)=O | -11% |
| CC(C)C[C@H](CO)Nc1nc(N(C)c2cccc(Cl)c2)c2ncn(C(C)C)c2n1 | -56.4% |
| CN(C)CCCO/N=C(\c1ccccc1)c1ccncc1 | 54.2% (active) |
| N=C1/C(=C/c2cccn2-c2cccc([N+](=O)[O-])c2)C(=O)N=C2SC=CN12 | 71.5% (active) |
| C=CCN(c1ccccc1C(=O)NCC(=O)OCC)S(=O)(=O)c1ccc(C)cc1 | -11.3% |
| CCOC(=O)c1c(NC(=S)NC)sc2c1CCCC2 | -22.5% |
| NC(=O)c1ccc(NC(=O)COC(=O)C(Cc2ccccc2)NC(=O)c2ccccc2)cc1 (stereo unspecified) | -18.9% |
| Cc1ccc(-c2cc(C(=O)NCc3cn(C)nc3C)c3cc(Br)ccc3n2)cc1 | 57.4% (active) |
| Cc1cc(NC(=O)c2cccc(N3C(=O)CCC3=O)c2)no1 | -19.2% |
| Cc1cc(F)ccc1NC(=O)C(C)n1c2ccccc2c2nc(=O)cc(C)n21 (stereo unspecified) | -4.95% |
| CCOC(=O)c1cn(CC)c2cc(F)c(F)cc2c1=O | -8.08% |
| OCC1(Cc2ccccc2C(F)(F)F)CCN(Cc2cccc3cnccc23)CC1 | -14.6% |

| SMILES | inhibition |
| --- | --- |
| O=[N+]([O-])c1cccc(Nc2c3ccccc3nc3ccccc23)c1 | -10.4% |
| CC(Sc1nnc2c(n1)C1CCC2(C)C1(C)C)C(=O)Nc1ccccc1 (stereo unspecified) | 66.7% (active) |
| COc1cc(OC)cc(C(=O)Nc2ccc(-c3nc4ccccc4o3)c(O)c2)c1 | 70.7% (active) |
| CNC(=O)c1cccc2nc3ccccc3nc12 | -18.3% |
| COc1ccc(NC(=O)CCN2C(=O)/C(=C/c3ccc4c(c3)OCO4)SC2=S)cc1 | -17% |
| CCO[C@@H]1OC(C(=O)NCc2nc3ccccc3[nH]2)=C[C@H](C2CCCCC2)[C@H]1CCCO | 5.02% |
| CC(C)n1c(=S)[nH]c2cc(C(F)(F)F)ccc21 | -33.7% |
| COc1ccc(CCNc2cc(C)nc3c(-c4ccc(Cl)cc4)c(C)nn23)cc1OC | 5.91% |
| O=C(N/N=C/c1ccc([N+](=O)[O-])o1)c1cn(-c2ccccc2)nc1-c1ccc(F)cc1 | 25.7% |
| Cc1ccsc1/C=C1\SC(N2CCOCC2)=NC1=O | -15.9% |
| COCCCNc1nc2c(-c3cccc(C(F)(F)F)c3)nnn2c2ccccc12 | -13.1% |
| COc1ccc2nc(Nc3nc4cc5c(cc4s3)OCCO5)sc2c1 | -62.6% |
| S=C(NNC(=S)NC1CC2C=CC1C2)NC1CC2C=CC1C2 (stereo unspecified) | -96.2% |
| Nc1c(Cl)cc(S(N)(=O)=O)cc1S(N)(=O)=O | -8.81% |
| COc1cccc(/C=N/Nc2cc(C)nc(-c3ccccc3O)n2)c1O | -54.1% |
| CC(O)CNCCOc1cccc(Oc2ccccc2)c1 (stereo unspecified) | -8.32% |
| COc1ccc(CCNC(=O)COC(=O)C2CCCCC2)cc1 | -25.9% |
| COc1ccccc1NC(=O)/C=C/C(=O)O | -31.9% |
| Clc1ccc(C[n+]2cc(-c3ccc(Cl)cc3)n3c2CCC3)cc1 | -1.66% |
| O=C(C[n+]1ccc2c(c1)nnn2-c1ccccc1)c1ccc(Cl)cc1 | -1.27% |
| N#Cc1c(N)nc2c(c1N)CC(C(F)(F)F)O2 (stereo unspecified) | 1.45% |
| CCCNC(=O)NC(=O)COC(=O)CC(NC(N)=O)c1ccc(Cl)cc1 (stereo unspecified) | -14.2% |
| CC(C)CC(=O)NC(=S)NNC(=O)c1cccc([N+](=O)[O-])c1 | -73.3% |
| Cc1ccc(S(=O)(=O)/N=C(/Nc2ccccn2)c2ccc(Cl)cc2)cc1 | 1% |
